In PubChem BioAssay (EPA / NIEHS):
Where “and” joins values, the source holds several entries; their conditions need not be identical. Equal values may be shown once. Results filed as inconclusive are left out. The source holds several records for some structures; these can differ, active in one and inactive in another. Calls of active or inactive are those of the source. The calls were made as follows, unless noted: active = hit-call score of the fitted dose curve at least 0.9, where 1 is the maximum; inactive = score below 0.9.

Tests used:
[1] = read-out: Human Leukocyte Antigen - DR isotype (HLADR), HLA-DRA (gene 3122); test: BSK_3C_HLADR: BioMAP Diversity Plus: 3C Assay for Human Leukocyte Antigen - DR isotype (HLADR) Biomarker Activity (AID 2283019); details: primary human endothelial cells (HUVEC); actives raise or lower the signal
How it was run: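 Compound added to primary HUVEC cultures, 24 h incubation, then HLA-DR determined by ELISA; endpoint derived by bidirectional fitting relative to DMSO negative control.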

[2] = read-out: Interleukin-8 (IL8), CXCL8 (gene 3576); test: BSK_3C_IL8: BioMAP Diversity Plus: 3C Assay for Interleukin-8 (IL8) Biomarker Activity (AID 2283020); details: primary human endothelial cells (HUVEC); actives raise or lower the signal
How it was run: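 Primary human umbilical vein endothelial cells (3C system) were exposed to test chemical for 24 h, then IL-8 was quantified by ELISA. Responses were fitted bidirectionally against DMSO vehicle as baseline.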

[3] = read-out: Monokine induced gamma interferon (MIG), CXCL9 (gene 4283); test: BSK_3C_MIG: BioMAP Diversity Plus: 3C Assay for Monokine induced gamma interferon (MIG) Biomarker Activity (AID 2283021); details: primary human endothelial cells (HUVEC); actives raise or lower the signal;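 as to AC50: MIG protein level measured by immunoassay in the treated endothelial cultures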
How it was run: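 Primary human umbilical vein endothelial cells in the 3C system were exposed to chemical for 24 h, after which MIG was quantified by ELISA. Activity was fitted bidirectionally against DMSO as negative control and baseline.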

[4] = biological target: human Vitamin D Receptor (VDR), VDR (gene 7421) (UniProt P11473); test: ATG_VDR_TRANS: Attagene TRANS-FACTORIAL HepG2 Assay for human Vitamin D Receptor (VDR) (AID 2283022; active = hit-call score of the fitted dose curve at least 0.9, where 1 is the maximum)
Sequence of human Vitamin D Receptor (VDR), VDR (gene 7421) (P11473 whole entry, looked up): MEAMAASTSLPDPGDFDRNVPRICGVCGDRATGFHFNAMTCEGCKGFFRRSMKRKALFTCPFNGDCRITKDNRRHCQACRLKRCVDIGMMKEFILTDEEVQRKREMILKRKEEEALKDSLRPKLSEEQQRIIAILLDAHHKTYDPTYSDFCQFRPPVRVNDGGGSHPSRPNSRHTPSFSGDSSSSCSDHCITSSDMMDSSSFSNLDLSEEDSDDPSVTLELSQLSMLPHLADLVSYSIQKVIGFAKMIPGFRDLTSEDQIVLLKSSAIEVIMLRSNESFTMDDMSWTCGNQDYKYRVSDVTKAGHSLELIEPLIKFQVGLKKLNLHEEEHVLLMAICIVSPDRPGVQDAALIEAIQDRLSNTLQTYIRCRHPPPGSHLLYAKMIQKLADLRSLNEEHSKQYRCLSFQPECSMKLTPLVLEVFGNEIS
How it was run: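 Multiplexed TRANS reporter in HepG2; 24 h treatment; reporter mRNA by RT-PCR plus capillary electrophoresis; upregulation scored relative to DMSO.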

[5] = BSK_3C_SRB: Viability Assessment in the BioMAP Diversity Plus: 3C Assay (AID 2283023); details: primary human endothelial cells (HUVEC);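 also: cells read 24 h after compound dosing; fitted both ways against DMSO so a hit may be signal rise or drop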
How it was run: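 Overt cytotoxicity is gauged in parallel confluent HUVEC cultures by SRB total-protein staining at the time of biomarker measurement, 24 h after dosing. Gain or loss of signal is fitted versus DMSO.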

[6] = read-out: Matrix Metallopeptidase 1 (MMP1), MMP1 (gene 4312); test: BSK_BE3C_MMP1: BioMAP Diversity Plus: BE3C Assay for Matrix Metallopeptidase 1 (MMP1) Biomarker Activity (AID 2283024); details: primary human bronchial epithelial cells; actives raise or lower the signal
How it was run: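 Primary human bronchial epithelial cells were dosed with test chemicals, and MMP1 levels were measured by ELISA 24 h later. Data were fitted bidirectionally against DMSO as the negative control and activity baseline.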

[7] = BSK_3C_Vis: BioMAP Diversity Plus: 3C Assay for Morphology Visualization (AID 2283025); details: primary human endothelial cells (HUVEC);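 also: fitted both ways so gain or loss versus DMSO counts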
How it was run: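 Human umbilical vein endothelial cells in the 3C system were imaged by light microscopy 24 h after chemical dosing to record cell morphology. Activity was fitted bidirectionally against DMSO as negative control and baseline; the endpoint serves as a background control.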

[8] = read-out: Pselectin, SELP (gene 6403); test: BSK_4H_Pselectin: BioMAP Diversity Plus: 4H Assay for Pselectin Biomarker Activity (AID 2283026); details: primary human endothelial cells (HUVEC); actives raise or lower the signal
How it was run: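 Primary human umbilical vein endothelial cells were exposed to test chemical for 24 h, then cell-surface P-selectin was quantified by ELISA. Activity was fitted bidirectionally against DMSO as negative control and baseline.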

[9] = BSK_4H_SRB: Viability Assessment in the BioMAP Diversity Plus: 4H Assay (AID 2283027); details: primary human endothelial cells (HUVEC);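 also: cells exposed to compound for 24 h before staining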;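 as to AC50: curves fitted both ways versus DMSO so AC50 may be loss or gain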
How it was run: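 Absorbance at 560 nm of SRB-stained total protein served as the viability read-out in confluent primary human umbilical vein endothelium 24 h after chemical treatment. Curves were fitted bidirectionally against DMSO as negative control.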

[10] = BSK_BE3C_SRB: Viability Assessment in the BioMAP Diversity Plus: BE3C Assay (AID 2283028); details: primary human bronchial epithelial cells;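 as to AC50: fitted both ways so AC50 may mark signal gain or loss versus DMSO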
How it was run: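 SRB total-protein staining (0.1%, after TCA fixation) of chemically dosed human bronchial epithelial primary cells at 24 h; DMSO serves as the negative control for bidirectional curve fitting.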

[11] = read-out: Thrombomodulin, THBD (gene 7056); test: BSK_3C_Thrombomodulin: BioMAP Diversity Plus: 3C Assay for Thrombomodulin Biomarker Activity (AID 2283029); details: primary human endothelial cells (HUVEC); actives raise or lower the signal
How it was run: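 Primary human umbilical vein endothelial cells (3C system) were exposed to chemical for 24 h, then thrombomodulin levels were measured by ELISA. Activity was fitted bidirectionally against the DMSO negative control as baseline.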

[12] = read-out: Vascular endothelial growth factor receptor 2 (Homo sapiens) (UniProt P35968); test: BSK_4H_VEGFRII: BioMAP Diversity Plus: 4H Assay for Vascular endothelial growth factor receptor 2 (VEGFR2) Biomarker Activity (AID 2283031); details: primary human endothelial cells (HUVEC); actives raise or lower the signal;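 as to AC50: cell-surface VEGFR2 protein level quantified by ELISA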
How it was run: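 In this multiplexed HUVEC system, biomarker ELISA was performed after 24 h chemical exposure. Parallel SRB staining (TCA fixation, 560 nm) tracked cytotoxicity; DMSO served as baseline.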

[13] = read-out: Human Leukocyte Antigen - DR isotype (HLADR), HLA-DRA (gene 3122); test: BSK_BE3C_HLADR: BioMAP Diversity Plus: BE3C Assay for Human Leukocyte Antigen - DR isotype (HLADR) Biomarker Activity (AID 2283032); details: primary human bronchial epithelial cells; actives raise or lower the signal
How it was run: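 Human primary bronchial epithelial cells in the BE3C system were exposed to chemicals for 24 h, after which HLA-DR levels were quantified by ELISA. Activity was fitted bidirectionally, gain or loss of signal, against DMSO as negative control and baseline.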

[14] = read-out: Vascular cell adhesion molecule 1 (VCAM1), VCAM1 (gene 7412); test: BSK_4H_VCAM1: BioMAP Diversity Plus: 4H Assay for Vascular cell adhesion molecule 1 (VCAM1) Biomarker Activity (AID 2283033); details: primary human endothelial cells (HUVEC); actives raise or lower the signal
How it was run: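 Primary human umbilical vein endothelial cells were exposed to chemicals for 24 h, after which VCAM-1 was quantified by ELISA. Responses were fitted bidirectionally against DMSO as negative control and activity baseline.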

[15] = read-out: Interferon-gamma inducible Protein 10 (IP10), CXCL10 (gene 3627); test: BSK_BE3C_IP10: BioMAP Diversity Plus: BE3C Assay for Interferon-gamma inducible Protein 10 (IP10) Biomarker Activity (AID 2283034); details: primary human bronchial epithelial cells; actives raise or lower the signal
How it was run: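 Human primary bronchial epithelial cells were exposed to chemicals for 24 hours, after which IP-10 levels were measured by ELISA. Data were fitted bidirectionally against DMSO, which served as the negative control and activity baseline.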

[16] = read-out: Transforming growth factor beta 1 (TGFb1), TGFB1 (gene 7040); test: BSK_BE3C_TGFb1: BioMAP Diversity Plus: BE3C Assay for Transforming growth factor beta 1 (TGFb1) Biomarker Activity (AID 2283036); details: primary human bronchial epithelial cells; actives raise or lower the signal
How it was run: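 Human primary bronchial epithelial cells (BE3C system) were dosed with chemical and TGF-b1 levels measured by ELISA at 24 h. Activity was fitted bidirectionally relative to DMSO negative control as baseline.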

[17] = read-out: Plasminogen activator inhibitor-1 (PAI1), SERPINE1 (gene 5054); test: BSK_BE3C_PAI1: BioMAP Diversity Plus: BE3C Assay for Plasminogen activator inhibitor-1 (PAI1) Biomarker Activity (AID 2283037); details: primary human bronchial epithelial cells; actives raise or lower the signal
How it was run: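 Human primary bronchial epithelial cells were exposed to chemical for 24 h, then PAI-1 was quantified by ELISA. Activity was fitted bidirectionally relative to the DMSO negative control baseline.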

[18] = read-out: urokinase plasminogen activator (uPA), PLAU (gene 5328); test: BSK_BE3C_uPA: BioMAP Diversity Plus: BE3C Assay for urokinase plasminogen activator (uPA) Biomarker Activity (AID 2283038); details: primary human bronchial epithelial cells; actives raise or lower the signal
How it was run: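 Using confluent primary human lung bronchial epithelial cultures, we dosed chemicals, waited 24 h, then ran a uPA ELISA, fitting bidirectionally against DMSO.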

[19] = read-out: Urokinase-type plasminogen activator receptor (uPAR), PLAUR (gene 5329); test: BSK_4H_uPAR: BioMAP Diversity Plus: 4H Assay for Urokinase-type plasminogen activator receptor (uPAR) Biomarker Activity (AID 2283030); details: primary human endothelial cells (HUVEC); actives raise or lower the signal
How it was run: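 Endpoint derived via bidirectional curve fitting against DMSO baseline; readout was ELISA detection of uPAR on umbilical vein endothelial cells at 24 h post-treatment, with SRB-stained parallel cultures assessing cytotoxicity.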

[20] = read-out: Monokine induced gamma interferon (MIG), CXCL9 (gene 4283); test: BSK_BE3C_MIG: BioMAP Diversity Plus: BE3C Assay for Monokine induced gamma interferon (MIG) Biomarker Activity (AID 2283035); details: primary human bronchial epithelial cells; actives raise or lower the signal
How it was run: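 MIG level was determined by ELISA after 24 h chemical treatment of primary human bronchial epithelial cells. Values were fitted bidirectionally with DMSO as the negative control and activity baseline.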

Measured: AC50

COP(=S)(OC)Oc1c(Cl)cc(C)cc1Cl
active: [1] 20 µM | [5] 30.3 µM | [7] 37.5 µM | [8] 33.4 µM | [9] 20 µM | [14] 26.9 µM
not listed: [19] | [20]
inactive: all other assays above

CC(C)c1ccc(CO)cc1
inactive: all assays above

C=CC(=O)OCCCCCC(C)C
not listed: [19]
inactive: all other assays above

Oc1cccc2cccnc12
inactive: [2] | [3] | [4] | [5] | [7] | [9] | [11] | [19] | [12]
active: [1] 4.97 µM | [6] 2.73 µM | [8] 5.54 µM | [10] 4.3 µM | [13] 3.53 µM | [14] 1.96 µM | [15] 3.88 µM | [20] 5.47 µM | [16] 5.43 µM | [17] 3.45 µM | [18] 3.44 µM

O=C1C2(Cl)C3(Cl)C4(Cl)C(Cl)(Cl)C5(Cl)C3(Cl)C1(Cl)C5(Cl)C24Cl (configuration not stated)
inactive: [4] | [11]
active: [1] 8.22 µM | [2] 22.3 µM | [3] 11.4 µM | [5] 5.96 µM | [6] 10.4 µM | [7] 5.21 µM | [8] 10.9 µM | [9] 6.58 µM | [10] 5.75 µM | [12] 5.18 µM | [13] 7.65 µM | [14] 8.36 µM | [15] 7.91 µM | [16] 5.28 µM | [17] 8.29 µM | [18] 5.32 µM

CCN1CCC2(CC1)COc1cc3c(cc12)N(C(=O)c1ccc(-c2ccc(-c4nnc(C)o4)cc2C)cc1)CC3
active: [1] 13 µM | [2] 18.4 µM | [3] 32.3 µM | [5] 6.23 µM | [7] 6.51 µM | [8] 12 µM | [9] 23.1 µM | [10] 12.9 µM | [13] 10.5 µM | [14] 27.8 µM | [15] 14.4 µM | [17] 12.5 µM | [18] 18.7 µM
inactive: [4] | [6] | [11] | [12] | [16]

O=C(O)C(F)(F)C(F)(F)C(F)(F)C(F)(F)C(F)(F)C(F)(F)C(F)(F)C(F)(F)C(F)(F)C(F)(F)F
inactive: [1] | [2] | [3] | [4] | [5] | [8] | [9] | [11] | [12] | [14]
active: [1] 29.7 µM | [2] 29 µM | [3] 35.3 µM | [5] 29.4 µM | [6] 29.3 µM and 5.53 µM and 5.54 µM | [7] 37.8 µM | [8] 31 µM | [9] 31.8 µM | [10] 25.5 µM and 2.72 µM and 4.77 µM | [11] 5.29 µM | [13] 9.29 µM and 4.71 µM and 4.92 µM | [14] 33.2 µM | [15] 8.5 µM and 2.27 µM and 2.29 µM | [20] 13.8 µM and 5.09 µM and 5.56 µM | [16] 8.28 µM | [17] 12.3 µM and 2.33 µM and 1.73 µM | [18] 11.6 µM and 6.21 µM and 5.27 µM

COc1cc(-c2ccc(N)c(OC)c2)ccc1N
inactive: [1] | [2] | [3] | [4] | [5] | [6] | [7] | [8] | [9] | [10] | [11] | [12] | [13] | [14] | [15] | [16] | [17] | [18]
active: [1] 25.5 µM | [2] 14.4 µM | [6] 4.7 µM

CC12CC1(C)C(=O)N(c1cc(Cl)cc(Cl)c1)C2=O (configuration not stated)
not listed: [19] | [20]
inactive: all other assays above

O=S(=O)(c1ccc(Cl)cc1)c1ccc(Cl)cc1
inactive: all assays above

C[C@]12CCC(=O)C[C@@H]1CC[C@@H]1[C@@H]2CC[C@]2(C)[C@@H](O)CC[C@@H]12
active: [1] 27.8 µM | [2] 21.5 µM | [5] 20.9 µM
not listed: [19] | [20]
inactive: all other assays above
